Key:
Test in all cases: PBM binding z-score (relative to random genomic background probes); higher = stronger binding; sequences stand for … in GC…GCGATTGACAGCGTAGAATGAAGG
[1] = tested on: RARb homodimer (NR concentration 270 nM)
Outline: (§1)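 Binding z-scores take random background probes as their reference. They come from custom Agilent 4×180K protein-binding microarrays incubated 1 h with ligand-free nuclear receptor dimers, with antibodies against each partner (one per run) detecting binding. Scanned fluorescence was regression-normalized.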

[2] = tested on: RARg:RXRa (NR concentration 270 nM, RXRa partner concentration 90 nM)
Outline: as §1

[3] = tested on: RARg homodimer (NR concentration 270 nM)
Outline: as §1

[4] = tested on: RXRa DBDmut IVT, anti-RXR (DBD mutation: RXRa K156A/R161A, NR concentration 90 nM)
Outline: as §1

[5] = tested on: RXRa homodimer (NR concentration 180 nM)
Outline: as §1

[6] = tested on: THRa:RXRa (NR concentration 90 nM, RXRa partner concentration 90 nM)
Outline: as §1

[7] = tested on: THRa homodimer (NR concentration 90 nM)
Outline: as §1

[8] = tested on: VDR homodimer (NR concentration 270 nM)
Outline: as §1

| Sequence | PBM binding z-score [1] | PBM binding z-score [2] | PBM binding z-score [3] | PBM binding z-score [4] | PBM binding z-score [5] | PBM binding z-score [6] | PBM binding z-score [7] | PBM binding z-score [8] |
| --- | --- | --- | --- | --- | --- | --- | --- | --- |
| GGAACGAGGGTAAAGTTGATAGCATCTGTCGACG | 0.332 | 0.683 | 0.562 | 0.929 | 0.974 | 0.383 | -0.45 | 0.411 |
| GCGACTGGGGCATCAGCAGGTTACCACAACTTAA | 1.08 | 0.941 | 0.32 | -0.0403 | 0.38 | 0.805 | -0.203 | -0.222 |
| AGAACGAGGGCAATGAATTGATAGCACGGGTGGC | 0.905 | 1.08 | 1.27 | 1.34 | 0.98 | 0.765 | -0.323 | 0.621 |
| ACTAGCAGGCCAAGGGTCATTCAAGATTAGTCCG | 3.62 | 4.15 | 3.24 | 0.96 | 4.5 | 3.12 | 0.107 | 2.6 |
| CCTCGGAGGACAACAGGAGGTCAGTGCTGCCAGA | 3.56 | 3.16 | 3.22 | 0.309 | 1.28 | 2.64 | 0.965 | 1.21 |
| CGAACGAGGGCATGTGTTGATAGCAAATGCCGAT | 0.926 | 1.08 | 1.7 | 2.64 | 0.745 | 1.03 | 0.0176 | 1.44 |
| GCAGACAGGTGAAACGCAGGTAATTCAGGGTGGC | 0.413 | 0.684 | 0.304 | -0.376 | 0.614 | 1.38 | -0.381 | -0.586 |
| TCTAACAGGCCAGAGGGTCACTCAAGAGGTACGG | 3.05 | 2.78 | 2.14 | 1 | 2.88 | 1.71 | -0.107 | 0.997 |
| CCAGACAGGTGAGAAGATAACTCAGCCTCGATTA | -0.0712 | 0.21 | 0.586 | 0.0832 | 0.262 | -0.0838 | -0.477 | -0.188 |
| GCAGACAGGTGAAACGCATGTAACTCAGGGTGGC | -0.102 | 0.258 | 0.151 | -0.443 | 0.749 | 0.0674 | -0.704 | -0.736 |
| ACTTACGGGTCACCGAGGTTATAGCACGCGTATA | 4.01 | 6.34 | 5.96 | 2.78 | 7.33 | 4.24 | 1.45 | 4.59 |
| CGTCCAAGGTCAATGATAGGTCAGTGAAAGCATT | 4.99 | 7.81 | 7.06 | 3.55 | 6.04 | 4.03 | 2.44 | 2.61 |
| ATATGTAGGTTGAGGGTCATTCAGGTTGGTTCGC | 3.23 | 2.89 | 2.15 | 1.95 | 3.62 | 2.92 | 1.68 | 3.74 |
| ACATGTAGGTTACATCCGGGTCATTCAGGCTATG | 3.01 | 3.84 | 2.29 | 1.4 | 3 | 3.83 | 2.85 | 3.73 |
| CCTTACGGGTCACTCCAGCTTATAGCATCGGAGT | 2.64 | 4.1 | 4.22 | 1.69 | 3.9 | 2.22 | -0.158 | 0.747 |
| CAAACTAGGTCAAGAGGTCACAGTCCGCTTCCCG | 5.76 | 7.87 | 7.83 | 2.79 | 7.55 | 4.57 | 3.21 | 3.7 |
| CCGACTGGAGCAAAGGTTACCATACTCAGTACGA | 2.17 | 1.89 | 1.29 | 0.545 | 2.57 | 1.39 | 0.122 | 0.17 |
| AGAACGAGGGCAATGAGTTGAAAGCACGGGTGGC | 1.14 | 1.26 | 1.51 | 2.17 | 1.07 | 1.22 | -0.343 | 3 |
| GTACCAAGGTGAATAGGTCGTTGAGGAGTAGGCG | 1.97 | 2.83 | 1.46 | -0.482 | 1.63 | 1.76 | 0.714 | 0.676 |
| ACTAGCAGGCCAAGTGTGGGTCACTCAAACAAAG | 2.25 | 2.53 | 1.51 | -0.502 | 0.982 | 1.44 | -0.207 | -0.135 |
| CCTAGCAAGCCAGGGTCACTCAAGCATTTCGCTT | 2.62 | 2.97 | 2.62 | 0.907 | 3.86 | 3.03 | 1.1 | 1.69 |
| TCGAGTAGGTTAGTCGGGGCATTAAGCCAACATA | 0.232 | 0.0892 | -0.106 | 0.352 | -0.0422 | 1.02 | -0.508 | 0.177 |
| CAAACTAGGTCAAGCGGTCAAAGTCCGCTTCCCG | 4.55 | 5.64 | 6.19 | 1.57 | 4.04 | 3.23 | 0.992 | 1.5 |
| GATACAGGGTCAGCTAGAGGCCAGGGTATGGAAA | 3.59 | 6.74 | 4.95 | 0.978 | 4.38 | 3.08 | 0.844 | 1.01 |
| GCTAGCAGGCAATTTGGGTCACTCAATGACGGGC | 1.55 | 0.628 | 0.847 | -0.416 | 0.683 | 2.76 | 0.687 | -0.322 |
| CGTCCAAGGTCAATGCTAGGTCAGTGCAAGCATT | 5.12 | 7.51 | 6.92 | 3.53 | 5.11 | 4.39 | 3.05 | 3.46 |
| CAAACTAGGTCACGAAAGGTCGAAGTCGAATGAC | 5 | 6.14 | 6.69 | 2.17 | 5.66 | 4.65 | 1.9 | 2.3 |
| CCTGCCAGGTCATGGTCAGCTAATCTACAGTATG | 3.28 | 4.12 | 4.46 | 1.81 | 3.17 | 3.64 | 2.48 | 0.972 |
